# Measured values reported in PMC7862700, “An all-to-all approach to the identification of sequence-specific readers for epigenetic DNA modifications on cytosine”.
# Key:
# Assay in all cases: DAPPL (digital affinity profiling via proximity ligation, sequencing); 10 mM Tris-HCl pH 7.5, 50 mM NaCl, 1 mM DTT, 4% glycerol, room temperature, 30 min; GST-TFs on glutathione beads, 16-mer random dsDNA library, 0.1% formaldehyde crosslink after washing; high values mean tight binding
# Details in all cases: protein: recombinant; tags: N-terminal GST; dsDNA, one strand shown
# [1] = target: ETV1 (Homo sapiens, UniProt P50549 1-477)
# Chain of ETV1 (P50549 whole entry, the tested form may be a part): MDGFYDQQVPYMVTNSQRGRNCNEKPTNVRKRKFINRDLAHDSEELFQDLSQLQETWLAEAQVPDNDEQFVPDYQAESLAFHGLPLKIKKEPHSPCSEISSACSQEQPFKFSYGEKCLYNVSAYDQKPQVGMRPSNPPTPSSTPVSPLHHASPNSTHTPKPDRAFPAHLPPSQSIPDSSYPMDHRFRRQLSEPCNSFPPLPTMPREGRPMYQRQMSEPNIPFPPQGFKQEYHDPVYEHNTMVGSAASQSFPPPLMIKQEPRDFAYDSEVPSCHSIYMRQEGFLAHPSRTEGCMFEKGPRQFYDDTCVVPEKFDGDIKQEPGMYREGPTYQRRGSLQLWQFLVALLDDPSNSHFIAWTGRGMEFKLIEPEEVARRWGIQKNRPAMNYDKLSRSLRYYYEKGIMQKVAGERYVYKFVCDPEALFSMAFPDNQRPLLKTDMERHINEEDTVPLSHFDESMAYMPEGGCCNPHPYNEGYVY
# Method in brief: (§1)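 Binding signal is defined as a hexamer's read frequency for one factor over its frequency for the tag-only sample. To obtain reads, GST-fused human transcription factors were expressed in yeast, captured on glutathione beads, barcoded with DNA and pooled with that sample. Pools met 200 nmole of a 16-mer random double-stranded DNA library in Tris/NaCl/DTT/glycerol buffer for 30 min at room temperature before washing, 0.1% formaldehyde crosslinking, proximity ligation (BsaI/T4 ligase, 1 h, 37 °C), PCR and Illumina NextSeq500 sequencing.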
# [2] = target: T1, ERF (Homo sapiens, UniProt P50548 1-548)
# T1 sequence: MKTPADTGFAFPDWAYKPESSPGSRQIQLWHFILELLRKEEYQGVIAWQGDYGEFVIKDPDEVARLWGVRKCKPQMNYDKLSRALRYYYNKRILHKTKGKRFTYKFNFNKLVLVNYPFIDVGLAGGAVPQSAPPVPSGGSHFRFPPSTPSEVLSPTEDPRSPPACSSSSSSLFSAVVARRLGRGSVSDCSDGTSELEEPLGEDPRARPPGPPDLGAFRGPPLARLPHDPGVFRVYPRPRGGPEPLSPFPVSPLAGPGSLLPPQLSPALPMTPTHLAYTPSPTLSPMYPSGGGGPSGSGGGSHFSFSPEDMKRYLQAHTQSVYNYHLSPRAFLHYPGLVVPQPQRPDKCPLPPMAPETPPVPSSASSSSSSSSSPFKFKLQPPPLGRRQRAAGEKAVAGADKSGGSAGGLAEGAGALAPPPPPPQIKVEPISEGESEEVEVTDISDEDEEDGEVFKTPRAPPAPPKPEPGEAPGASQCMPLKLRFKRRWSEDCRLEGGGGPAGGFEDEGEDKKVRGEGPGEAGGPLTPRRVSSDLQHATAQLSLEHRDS
# Method in brief: as §1
# [3] = target: T2, ETV3L (Homo sapiens, UniProt Q6ZN32 1-361)
# T2 sequence: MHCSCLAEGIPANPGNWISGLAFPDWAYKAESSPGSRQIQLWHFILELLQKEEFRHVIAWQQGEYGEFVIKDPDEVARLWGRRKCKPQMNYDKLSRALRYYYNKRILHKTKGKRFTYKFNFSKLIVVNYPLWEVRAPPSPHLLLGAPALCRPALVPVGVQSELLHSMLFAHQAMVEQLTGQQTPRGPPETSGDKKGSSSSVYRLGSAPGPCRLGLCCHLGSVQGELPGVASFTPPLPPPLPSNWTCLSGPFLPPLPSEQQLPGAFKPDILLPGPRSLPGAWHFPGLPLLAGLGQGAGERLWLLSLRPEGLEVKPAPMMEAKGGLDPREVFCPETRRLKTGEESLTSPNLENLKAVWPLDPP
# Method in brief: as §1
# [4] = target: T3, ETS2 (Homo sapiens, UniProt P15036 1-469)
# T3 sequence: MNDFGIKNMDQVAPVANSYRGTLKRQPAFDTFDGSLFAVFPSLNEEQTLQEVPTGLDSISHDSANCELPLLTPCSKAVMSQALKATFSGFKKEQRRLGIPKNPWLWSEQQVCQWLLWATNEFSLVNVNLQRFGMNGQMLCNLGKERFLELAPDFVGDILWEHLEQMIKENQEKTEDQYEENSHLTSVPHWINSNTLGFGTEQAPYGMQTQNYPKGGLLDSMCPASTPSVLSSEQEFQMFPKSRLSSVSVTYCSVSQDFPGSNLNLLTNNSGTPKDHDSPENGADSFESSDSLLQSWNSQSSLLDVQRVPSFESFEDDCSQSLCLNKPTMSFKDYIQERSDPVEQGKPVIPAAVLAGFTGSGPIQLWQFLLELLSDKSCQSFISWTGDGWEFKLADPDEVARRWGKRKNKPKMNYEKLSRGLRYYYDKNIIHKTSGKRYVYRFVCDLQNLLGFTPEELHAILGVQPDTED
# Method in brief: as §1
# [5] = target: T4, SPDEF (Homo sapiens, UniProt O95238 1-335)
# T4 sequence: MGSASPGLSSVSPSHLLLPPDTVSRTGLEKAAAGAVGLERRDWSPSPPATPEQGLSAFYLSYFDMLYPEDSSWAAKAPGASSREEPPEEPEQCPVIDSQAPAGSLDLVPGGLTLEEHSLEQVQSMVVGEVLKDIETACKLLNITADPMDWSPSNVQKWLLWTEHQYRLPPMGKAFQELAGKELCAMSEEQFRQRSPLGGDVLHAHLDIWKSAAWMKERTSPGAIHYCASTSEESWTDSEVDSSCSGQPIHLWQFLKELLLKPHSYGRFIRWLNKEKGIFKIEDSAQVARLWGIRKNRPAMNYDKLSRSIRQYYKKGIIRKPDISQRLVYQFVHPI
# Method in brief: as §1
# [6] = target: T5, ETV7 (Homo sapiens, UniProt Q9Y603 1-341)
# T5 sequence: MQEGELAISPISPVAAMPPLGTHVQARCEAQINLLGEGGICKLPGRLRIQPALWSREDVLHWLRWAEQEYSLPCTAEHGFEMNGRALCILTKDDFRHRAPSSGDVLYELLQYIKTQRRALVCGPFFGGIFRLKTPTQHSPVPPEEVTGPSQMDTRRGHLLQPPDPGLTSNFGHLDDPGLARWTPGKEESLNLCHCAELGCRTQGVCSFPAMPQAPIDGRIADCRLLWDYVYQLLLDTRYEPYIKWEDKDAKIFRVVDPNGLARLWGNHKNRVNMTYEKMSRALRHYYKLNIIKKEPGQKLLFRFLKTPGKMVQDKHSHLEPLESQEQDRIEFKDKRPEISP
# Method in brief: as §1
# [7] = target: T6, ELF5 (Homo sapiens, UniProt Q9UKW6-2 1-255)
# T6 sequence: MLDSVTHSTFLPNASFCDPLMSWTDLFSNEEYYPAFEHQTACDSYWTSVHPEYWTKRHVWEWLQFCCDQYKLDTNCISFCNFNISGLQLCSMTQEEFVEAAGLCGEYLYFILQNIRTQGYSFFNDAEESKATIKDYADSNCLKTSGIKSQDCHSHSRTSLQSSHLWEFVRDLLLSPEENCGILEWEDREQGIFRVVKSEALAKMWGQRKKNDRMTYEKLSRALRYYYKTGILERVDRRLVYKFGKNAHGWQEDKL
# Method in brief: as §1
# [8] = target: T7, ETV3 (Homo sapiens, UniProt P41162-2 1-143)
# T7 sequence: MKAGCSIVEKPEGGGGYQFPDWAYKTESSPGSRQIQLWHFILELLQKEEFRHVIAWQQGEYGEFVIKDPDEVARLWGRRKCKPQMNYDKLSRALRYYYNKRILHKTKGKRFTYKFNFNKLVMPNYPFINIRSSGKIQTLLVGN
# Method in brief: as §1
# [9] = target: ETV6 (Homo sapiens, UniProt P41212 1-452)
# Chain of ETV6 (P41212 whole entry): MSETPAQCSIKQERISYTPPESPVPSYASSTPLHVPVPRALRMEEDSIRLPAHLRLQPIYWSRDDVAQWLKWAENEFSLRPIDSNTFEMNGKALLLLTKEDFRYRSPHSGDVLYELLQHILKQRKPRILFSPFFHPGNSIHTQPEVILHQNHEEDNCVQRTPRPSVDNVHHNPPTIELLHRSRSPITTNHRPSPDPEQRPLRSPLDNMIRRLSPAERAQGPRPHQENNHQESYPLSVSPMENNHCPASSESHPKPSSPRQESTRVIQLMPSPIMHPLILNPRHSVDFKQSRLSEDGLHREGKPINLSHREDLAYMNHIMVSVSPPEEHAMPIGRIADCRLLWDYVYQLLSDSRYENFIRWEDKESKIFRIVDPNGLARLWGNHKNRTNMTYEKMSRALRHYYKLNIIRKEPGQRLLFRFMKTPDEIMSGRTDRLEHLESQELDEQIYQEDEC
# Method in brief: as §1
sequence,measurement,setting,value
GCCTTA,binding signal,[1],"1.14 fold enrichment (6-mer frequency, TF over GST control)"
same,binding signal,[2],"1.15 fold enrichment (6-mer frequency, TF over GST control)"
same,binding signal,[3],"1.04 fold enrichment (6-mer frequency, TF over GST control)"
same,binding signal,[4],"1.15 fold enrichment (6-mer frequency, TF over GST control)"
same,binding signal,[5],"1.12 fold enrichment (6-mer frequency, TF over GST control)"
same,binding signal,[6],"1.18 fold enrichment (6-mer frequency, TF over GST control)"
same,binding signal,[7],"1.14 fold enrichment (6-mer frequency, TF over GST control)"
same,binding signal,[8],"1.08 fold enrichment (6-mer frequency, TF over GST control)"
same,binding signal,[9],"1.07 fold enrichment (6-mer frequency, TF over GST control)"
